The list is not random: actives were taken first. Their share in the collection is about 2.2%.
PvdQ acylase = blocks Pseudomonas aeruginosa PvdQ acylase activity; purified PvdQ acylase, fluorescence plate reader; inhibition, % at 10 µM; hit rate 0.063% among 340,000; AID 488965; in the data active = inhibition above about 30%, passing the limit was not always enough; inconclusive = no clear call, values can overlap the other calls
Mot1-301 SUMO = SUMOylation pathway inhibition by Mot1-301 growth rescue. growth rescue, % at 18.8 µM. S. cerevisiae Mot1-301 growth rescue, ATP luminescence, 38.5C; percent above DMSO median, 100 means doubled. hit rate 1% among 320,000;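 active = every valid replicate shows activation above 250% relative to neutral control wells; inactive = the rest, any valid replicate at or below 250%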
PHOSPHO1 block = PHOSPHO1 (human) inhibition. Q8TCT1. recombinant PHOSPHO1, absorbance phosphatase assay. inhibition, % at 13.3 µM. hit rate 1.1% among 290,000; in the data active = inhibition above about 60%
Target sequence (Q8TCT1 whole entry, looked up): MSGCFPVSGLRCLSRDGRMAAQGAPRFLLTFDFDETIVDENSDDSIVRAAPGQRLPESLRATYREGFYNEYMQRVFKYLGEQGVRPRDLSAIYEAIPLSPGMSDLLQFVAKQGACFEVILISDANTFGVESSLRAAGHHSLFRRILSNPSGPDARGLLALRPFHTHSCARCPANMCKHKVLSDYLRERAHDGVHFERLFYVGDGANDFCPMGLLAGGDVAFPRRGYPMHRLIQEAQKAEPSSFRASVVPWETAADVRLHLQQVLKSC
pCIP destab = p/CIP protein destabilization; Q05BA5; decrease of EGFP signal, % at 10 µM; F442A p/CIP-EGFP cells, EGFP fluorescence, 16 h; hit rate 0.01% among 290,000;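 active = EGFP signal decrease of at least 30% at 10 µM or well 3 SD below plate mean, unless failing retest; inactive = the rest, including hits failing retest or dose response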
HDAC3 inhib = blocks human histone deacetylase 3; O15379; recombinant HDAC3, fluorogenic peptide/trypsin coupled, fluorescence; inhibition, % at 8.3 µM; hit rate 0.15% among 320,000; AID 2718; in the data active = inhibition above about 26%, passing the limit was not always enough; inconclusive = no clear call, values can overlap the other calls
Target sequence (O15379 whole entry, looked up): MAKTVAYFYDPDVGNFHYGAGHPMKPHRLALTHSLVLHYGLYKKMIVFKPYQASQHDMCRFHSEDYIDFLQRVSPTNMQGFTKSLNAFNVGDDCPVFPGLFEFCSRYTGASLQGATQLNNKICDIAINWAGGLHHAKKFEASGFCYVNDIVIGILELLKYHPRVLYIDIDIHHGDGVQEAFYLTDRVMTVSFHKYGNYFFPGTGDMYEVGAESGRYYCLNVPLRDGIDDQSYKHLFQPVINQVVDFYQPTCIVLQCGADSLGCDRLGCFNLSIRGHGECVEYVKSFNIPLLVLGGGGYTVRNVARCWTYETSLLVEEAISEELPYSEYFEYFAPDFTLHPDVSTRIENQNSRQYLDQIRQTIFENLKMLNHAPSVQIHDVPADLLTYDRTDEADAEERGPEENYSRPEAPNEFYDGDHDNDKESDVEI
GASC-1 inh = human JMJD2C demethylase inhibition; Q9H3R0; GST-JMJD2C(1-420) H3K9me3 demethylation, DELFIA europium; inhibition, % at 2.35 µM; hit rate 0.069% among 330,000; AID 2099;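 active = more than half of a compound's replicate wells show inhibition beyond 50%, single wells judged on their own value; inconclusive = some, but no more than half, of replicates pass 50% inhibition; inactive = no replicate passes 50% inhibition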;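 note: signal counts dimethyl H3K9 product captured on neutravidin plate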
Each line names hits and unclear results; the compound was inactive in the other large screens; ! = not active in a repeat.

N#Cc1ccccc1NC(=O)COC(=O)/C=C/c1cn(-c2ccccc2)nc1-c1ccc(Cl)cc1	PHOSPHO1 block 60 (no result: Mot1-301 SUMO, HDAC3 inhib, GASC-1 inh)
Cc1cc(-n2c(C)cc(C(=O)CSc3ncnc4ccccc34)c2C)no1	PHOSPHO1 block 84
Cc1nc2ccccn2c(=O)c1CCN1CCC(C(=O)c2ccc(F)cc2)CC1	Mot1-301 SUMO 427!
COc1ccccc1C(=O)NC(CCSC)C(=O)NNC(=O)c1ccccc1O (centres undefined)	none (no result: PHOSPHO1 block, pCIP destab)
CCOC(=O)C1C(=O)OC(C)(C)C1C(C)C(=O)c1ccc(C)cc1C (centres undefined)	none
CCOc1ccc(NC(=O)c2ccc3c(c2)OCCO3)cc1S(=O)(=O)N(CC)CC	none (no result: PHOSPHO1 block, pCIP destab)
CSCC[C@H](N)C(=O)NCC1CCC(C(=O)Nc2ccc3c(c2)OCO3)CC1 (some centres undefined)	none
O=C(CCc1ccc(S(=O)(=O)NCc2ccccc2)cc1)NCc1ccc2c(c1)OCO2	GASC-1 inh 52.4
c1ccn2c(SCc3cn4ccsc4n3)nnc2c1	GASC-1 inh 51 (no result: Mot1-301 SUMO)
NC(=S)Nc1nc2ccccc2[nH]c1=O	PHOSPHO1 block 66.0 (no result: PvdQ acylase)
O=C(CN1C2=NCCN2c2ccccc21)c1ccc(Br)s1	none
CCSc1ccc2nnc(-c3cccc(F)c3)n2n1	PHOSPHO1 block 94
COc1ccc(Nc2cc(C(=O)NCCCN3CCN(C)CC3)c3ccccc3n2)c(OC)c1	PHOSPHO1 block 67.3
CC(=O)N(Cc1ccco1)c1nc(C(=O)Nc2ccc(Cl)cc2)c(C)s1	none
COc1ccc(NC(=O)c2ccc(CNc3c(N4CCCC4)c(=O)c3=O)cc2)cc1Cl	PHOSPHO1 block 66
CCC1(OC(=O)CN(C)C)C(=O)OCc2c1cc1n(c2=O)Cc2cc3c(N)cccc3nc2-1 (centres undefined)	none (no result: Mot1-301 SUMO, PHOSPHO1 block, pCIP destab, HDAC3 inhib, GASC-1 inh)
N#Cc1c(N)[nH]c(=S)c(C#N)c1-c1ccccc1	PHOSPHO1 block 96
O=C(NCC1CC1)c1cc([N+](=O)[O-])cc([N+](=O)[O-])c1	PvdQ acylase 67.9
COc1cc(OC)c(N(C)C(=O)c2cn(C)c(=O)c3cc(OC)c(OC)cc23)cc1Cl	HDAC3 inhib 53.9
CC(Sc1ncccn1)C(=O)Nc1ccc2c(c1)OCO2 (centres undefined)	none (no result: PHOSPHO1 block, pCIP destab)
COc1ccccc1NC(=S)NC1CCCCCC1	none
CCOc1ccc(/C=N/NC(=O)c2ccc(F)cc2)cc1CN1CC2CC(C1)c1cccc(=O)n1C2 (centres undefined)	none (no result: PHOSPHO1 block, pCIP destab)
Cc1nc(-c2ccccc2)cc(N2CCCC2)n1	none
Cn1c(=O)c(Nc2ccc(O)cc2)c2c3c(cccc31)C(=O)c1ccccc1-2	GASC-1 inh 59.6
O=c1cc2oc3cc(O)c(O)cc3c(-c3ccccc3[N+](=O)[O-])c-2cc1O	GASC-1 inh 57
CC(C)(C)/C(O)=C(/C#N)c1nc2ccccc2[nH]1	none
CN1CCN(C(=O)C2CCCN(S(=O)(=O)c3ccc(Br)cc3)C2)CC1 (centres undefined)	none
COc1ccccc1CCC(=O)NNC(=O)c1ccc(Br)cc1	none
CN(C)c1ccc(/C=N/n2c(COc3ccccc3)n[nH]c2=S)cc1	PHOSPHO1 block 78.7 (no result: HDAC3 inhib)
COCCn1c(SCC(=O)N2CCCC2)nnc1-c1ccco1	none
CN1CCN(C(=O)C2CCCN(S(=O)(=O)c3ccc(Cl)cc3)C2)CC1 (centres undefined)	PHOSPHO1 block 65.4
CCCCCCn1c2c(c(=N)c3c1CCC3)CCC2	none
CCOC(=O)C1(Cc2cccc(Cl)c2)CCCN(C(=O)c2cc(C)on2)C1 (centres undefined)	none
O=C(c1ccco1)N1N=C(c2ccc3nccnc3c2)CC1c1ccccc1 (centres undefined)	Mot1-301 SUMO 541
CN(C)c1ccc(NC(=O)Nc2cccc(Cl)c2)cc1	PHOSPHO1 block 93
CCOC(=O)N1CCN(C(=O)c2ccc3c(=O)n(Cc4ccc(Cl)cc4)c(=S)[nH]c3c2)CC1	none
O=S(=O)(NC1CCC(NS(=O)(=O)c2c(F)cccc2F)CC1)c1ccc2c(c1)OCCO2 (centres undefined)	none (no result: PHOSPHO1 block, pCIP destab)
O=C(c1ccco1)N1CCN(CC(O)COc2ccc(Br)cc2)CC1 (centres undefined)	none
O=C1OCC(CO)(CO)N=C1NNc1ccccc1Cl	PHOSPHO1 block 82.0
CCc1nc(SCC(=O)c2ccc(C)c(C)c2)n[nH]1	PHOSPHO1 block 99
Cc1ccc(-c2nc(CN(C)C(C3CC3)C3CC3)c(C)o2)cc1	Mot1-301 SUMO 316
CCCOc1ccc(CNC(=S)N/N=C/c2ccc([N+](=O)[O-])cc2)cc1	PHOSPHO1 block 80
CCc1n[nH]c(=S)n1/N=C/c1ccc(-c2ccc(Br)cc2)o1	none (no result: PHOSPHO1 block, pCIP destab)
CS(=O)(=O)c1ccc(-c2nnc(NC(=O)c3cccc(N4C(=O)CCC4=O)c3)o2)cc1	none (no result: PHOSPHO1 block, pCIP destab)
CC(=O)Nc1ccc(S(=O)(=O)NNC(=O)c2ccc([N+](=O)[O-])cc2)cc1	none
O=C(COc1ccccc1)Nn1cnc2ccccc21	PHOSPHO1 block 97
Cc1cc(C)n(-c2cc(-c3ccccc3)nc(C)n2)n1	Mot1-301 SUMO 336
CCOC(=O)Cn1c(=S)[nH]c2c(oc3ccc(Cl)cc32)c1=O	PHOSPHO1 block 93 (no result: Mot1-301 SUMO)
Cc1ccc(S(=O)(=O)NCc2ccc3c(c2)OCO3)cc1C	PvdQ acylase 35.9
COc1ccccc1/C=C/C=N/n1c(-c2ccncc2)n[nH]c1=S	PHOSPHO1 block 78.7, HDAC3 inhib inconclusive
COc1ccccc1/C=C/C=N/n1c(-c2ccccn2)n[nH]c1=S	none
Cc1cccc(-c2cccc(NC(=O)C3CCCN(Cc4cccnc4)C3)c2)c1 (centres undefined)	PHOSPHO1 block 61
CCN1CCN(c2ccc(Cl)cc2NC(=O)c2ccc(-n3nc(C)cc3C)cc2)CC1	none (no result: PHOSPHO1 block, pCIP destab)
COc1ccc(-c2[nH]nc3c2C(c2ccc(OC(=O)N4CCOCC4)cc2)C(C#N)=C(N)O3)cc1 (centres undefined)	none (no result: PvdQ acylase, GASC-1 inh)
Clc1ccccc1Cn1nnc2c(NCCN3CCOCC3)ncnc21	GASC-1 inh 91
Cc1ccc(NS(=O)(=O)c2ccc3c(c2)NC(=O)CCS3)c(Br)c1	PHOSPHO1 block 65
CCOc1cc(/C=C(\C#N)C(=O)Nc2ccccc2[N+](=O)[O-])ccc1OCc1cccc2ccccc12	pCIP destab 30 (no result: PvdQ acylase, Mot1-301 SUMO, HDAC3 inhib, GASC-1 inh)
Cc1nc(SCC(=O)c2ccc(F)cc2)n[nH]1	PHOSPHO1 block 95
O=C(NNC(=S)NC(=O)c1ccccc1[N+](=O)[O-])c1ccccc1[N+](=O)[O-]	PHOSPHO1 block 85
O=C(Nc1nnc(C2=COCCO2)o1)c1cccc(Br)c1	PHOSPHO1 block 61 (no result: GASC-1 inh)
CC1Cc2ccccc2N1C(=O)CN1C(=O)COc2ccccc21 (centres undefined)	none
CC(=O)Nc1ccc(S(=O)(=O)NNc2ccc([N+](=O)[O-])cc2)cc1	Mot1-301 SUMO 296.1 (no result: PHOSPHO1 block)
O=C(Nc1ccccc1C(=O)O)/C(=C/c1ccc([N+](=O)[O-])cc1)NC(=O)c1ccc(Br)o1	none
O=C(Nc1ccc(F)cc1F)NC1CCCCCCC1	PHOSPHO1 block 61
O=C(CSC(=S)N1CCCC1)N1CCN(S(=O)(=O)c2cccc([N+](=O)[O-])c2)CC1	none

Screens (PubChem)
